The source made the active and inactive calls.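 How the source made its calls: active means cell survival after UV exposure 2 SD above solvent-only control wells at 10 µM, confirmed on one or two repeats; inactive means the rest.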
Experiment: cell survival after pyrene fatty acid photosensitization – ZR-82 cells, Analyticon library, screen 2, phospholipid biosynthesis inhibitor project, primary screen (AID 1347383);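 further: survival reflects blocked phospholipid synthesis cutting uptake of the phototoxic fatty acid; compound and fatty acid exposure 3 h then viability read next day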
Conditions: ZR-82 CHO cells, pyrene-fatty acid UV killing, CellTiter Blue, at 10 µM; peroxisome-deficient CHO-K1 variant, with DGAT-1, DGAT-2 and ACAT inhibitors unless noted
With `COc1ccc([C@@]23CC[C@H](O)C[C@@H]2N(C)CC3)cc1OC` the outcome was “inactive”. For `CN1C(=O)c2ccccc2NC(=O)[C@]12O[C@@H]2c1ccccc1`, the outcome was “inactive”. In the case of `O=C1N[C@@H](Cc2ccccc2)CN2CCCC[C@@H]12`, the outcome is reported as “inactive”. With `OCC(O)Cc1ccc2c(c1)OCO2` (centres undefined) the outcome was “inactive [setting not given]”. In the case of `CO[C@@H]1[C@@H](O)[C@H](C)O[C@@H](O[C@H]2CC[C@]3(C)C4CC[C@]5(C)[C@H](C6=CC(=O)OC6)CC[C@]5(O)C4CC[C@@H]3C2)[C@H]1OC(C)=O` (some centres undefined), the outcome is reported as “inactive”. For `COc1cc(C2c3cc4c(cc3C(O)C3COC(=O)C23)OCO4)cc(OC)c1O` (centres undefined), the outcome was “inactive”. With `CCC1CN2CCC3(C(=O)Nc4cccc(O)c43)C2CC1/C(=C/OC)C(=O)OC` (centres undefined) the outcome was “inactive”. In the case of `C=C(C)[C@H]1CCC(C)=C[C@@H]1c1c(O)cc(CCCCC)c(C(=O)O)c1O`, the outcome is reported as “inactive”. In the case of `CN1Cc2c(ccc3c2OCO3)[C@@H]2[C@H]1c1cc3c(cc1C[C@@H]2O)OCO3`, the outcome is reported as “inactive”. For `COc1ccc([C@@]23CC[C@@H](O)C[C@@H]2N(C)CC3)cc1OC`, the outcome was “inactive”. With `CC1(C)OC1COc1c2occc2cc2ccc(=O)oc12` (centres undefined) the outcome was “inactive”. With `CC[C@H]1CN2CC[C@H]1C[C@@H]2[C@@H](O)c1ccnc2ccc(OC)cc12` the outcome was “inactive”. For `CC1(C)C=Cc2c(ccc3c4c([nH]c23)C(C)(C)C2CC35CCCN3C(=O)C2(C4)NC5=O)O1` (centres undefined), the outcome was “inactive”. For `CO[C@@H]1[C@H](O)[C@@H](O[C@@H]2C[C@H]3CC[C@@H]4C(CC[C@]5(C)[C@@H](C6=CC(=O)OC6)CC[C@]45O)[C@@]3(C)[C@H](O)C2)O[C@H](C)[C@@H]1O` (some centres undefined), the outcome was “inactive”.
